# Test results from PubChem BioAssay (NCI).
# About 83,000 compounds went through this panel and 20% of them were active in at least one assay; those are over-represented in the sample as a whole.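 Cells were grown in 96-well plates and exposed to the test compound at a single concentration for 48 hours; results are reported as percent growth, with values below 10 considered active.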 Active and inactive are the calls of the source.
# System: BT-549 breast
# Assay: NCI-60 one-dose screen, 48 h (100 = growth as untreated, 0 = no growth, -100 = all killed)
# Conditions: 10 µM
row,SMILES,growth
1,CC1(C)OC(=O)C(c2ccsc2)C(=O)O1,124% (inactive)
2,C#Cc1cccc(NC(=O)c2ccc(Cl)cc2Cl)c1,111% (inactive)
3,C=CCCCCCCCCCOC(C)=O,132% (inactive)
4,CCN(CC)CCCC(C)Nc1ccnc(/C=C/c2ccc(Cl)cc2)c1 (stereo not drawn),29.1% (inactive)
5,CCOC(=O)C1OC1c1ccccc1 (stereo not drawn),102% (inactive)
6,Oc1ccc(N=Nc2ccc(Br)cc2)c(O)c1,46.1% (inactive)
7,Cc1cc(C(C)(C)C)cc(C)c1Br,104% (inactive)
8,O=C(CC(=O)c1ccccc1O)c1ccccc1,77.5% (inactive)
9,CC(C)OC(=O)c1cc(NC(=S)OC(C)C)ccc1Cl,180% (inactive)
10,O=[N+]([O-])c1ccc(CO)cc1,105% (inactive)
11,Sc1ccc(Nc2c3ccccc3nc3ccccc23)cc1,94.6% (inactive)
12,C#C[C@H]1CCCCCC1O (stereo partly drawn),113% (inactive)
13,CCOC(=O)CCCS(C)(=O)=O,100% (inactive)
14,O=C(O)COCC(=O)O,122% (inactive)
15,[O-][N+](=Nc1cccc(Cl)c1)c1cccc(Cl)c1,73.1% (inactive)
16,OCC(O)C(O)C(O)C(O)/C=N/O (stereo not drawn),91.5% (inactive)
17,CC(=O)c1ccc(C(C)(C)C)cc1,102% (inactive)
18,CCN(CC)C(=O)/C=C(/C)c1ccccc1,94.5% (inactive)
19,CCCCC1C(=O)N(c2ccccc2)N(c2ccccc2)C1=O,98.8% (inactive)

row,SMILES,growth
1,O=C1C=C(Nc2ccc([N+](=O)[O-])cc2)c2ccccc2C1=O,-1.53% (active)
2,CCCCC(O)c1ccccc1 (stereo not drawn),110% (inactive)
3,CCCCCC(C)(CC(=O)O)CC(=O)O,113% (inactive)
4,COc1cccc(/C=N/NC(=S)NC2CC3CCC2C3)c1O (stereo not drawn),79.8% (inactive)
5,COc1cc([C@@H]2c3cc4c(cc3[C@H](O)[C@H]3COC(=O)[C@H]23)OCO4)cc(OC)c1OC,7.33% (active)
6,CCCC(C)OCC(=O)O (stereo not drawn),127% (inactive)
7,C=CC[N+](C)(C)C,114% (inactive)
8,COc1ccc(C2(O)CCCCC2)cc1,112% (inactive)
9,S=C1CCCCCN1,103% (inactive)
10,Cc1ccc(Cl)cc1N1C(=O)CC(Sc2ccccc2N)C1=O (stereo not drawn),111% (inactive)
11,CC1(C)/C(=C\CO)C2CCC1C2 (stereo not drawn),102% (inactive)
12,O=[N+]([O-])c1cccc(C(F)(F)F)c1,103% (inactive)
13,CC(C)CCCC(=O)O,108% (inactive)
14,NC(CSC(c1ccccc1)(c1ccccc1)c1ccccc1)C(=O)O (stereo not drawn),47.4% (inactive)
15,c1ccc2c(N3CCCCC3)ncnc2c1,90.8% (inactive)
16,CCCCCCCO,103% (inactive)
17,CC(C(=O)O)(C1CCCCC1)C1(O)CCCCC1 (stereo not drawn),103% (inactive)
18,CC1(C(=O)O)NC(C(=O)O)Cc2c1[nH]c1ccccc21 (stereo not drawn),119% (inactive)
19,O=C(/C(=N/O)c1ccccc1)c1ccccc1,98% (inactive)
